Source: PubChem BioAssay (several laboratories)
The list is not random: actives were taken first. Their share in the collection is about 27%.
CYP2C9 activ – human CYP2C9 activators, primary screen, biochemical, luminescence; Cytochrome P450 2C9 (Homo sapiens), P11712; recombinant CYP2C9, luciferin-H conversion; active compounds read high; factor 1 = untreated enzyme, 0 = blocked; activation factor at 5 µM; 1.4% of 96,000 active; AID 1024, 2008;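 active = activation factor of 2 or more for CYP2C9 at a 5 µM dose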;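 note: 0 = sulfaphenazole-blocked wells and 1 = vehicle-only wells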
Target sequence (P11712 whole entry, looked up): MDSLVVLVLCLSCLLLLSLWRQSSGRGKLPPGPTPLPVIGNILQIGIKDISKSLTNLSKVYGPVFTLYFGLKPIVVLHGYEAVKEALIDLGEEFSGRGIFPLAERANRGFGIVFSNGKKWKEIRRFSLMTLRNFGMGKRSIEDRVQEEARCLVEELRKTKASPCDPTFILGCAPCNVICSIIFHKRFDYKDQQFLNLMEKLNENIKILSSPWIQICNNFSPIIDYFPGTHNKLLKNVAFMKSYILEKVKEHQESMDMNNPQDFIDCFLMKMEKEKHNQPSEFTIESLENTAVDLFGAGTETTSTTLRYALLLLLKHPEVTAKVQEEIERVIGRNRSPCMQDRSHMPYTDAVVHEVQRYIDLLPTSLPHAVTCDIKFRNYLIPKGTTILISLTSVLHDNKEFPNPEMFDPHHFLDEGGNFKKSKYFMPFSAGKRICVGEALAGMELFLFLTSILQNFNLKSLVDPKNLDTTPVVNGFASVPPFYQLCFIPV
CYP2C9 inh – blockers of cytochrome P450 2C9 activity – biochemical, luminescence, ADME assay, primary screen; inhibition, % at 5 µM; 20% of 96,000 active; P11712; CYP2C9 Supersomes, luciferin-H conversion;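 active = blocking of liver enzyme CYP2C9 beyond about 50% at 5 µM, limit read from the data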
CYP2C19 activ – human CYP2C19 activators, primary screen, biochemical, luminescence | activation factor at 5 µM | recombinant CYP2C19, luciferin-H EGE luminescence; active compounds read high; 0 = fully inhibited enzyme, 1 = untreated enzyme | Cytochrome P450 2C19 (Homo sapiens), P33261 | 96,000 tested, under 10 active;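 active = activation factor of at least 2 at 5 µM in the primary screen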;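 note: 0 = wells with 2.5 mM tranylcypromine and 1 = vehicle-only wells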
Cav3 T inh – Cav3.2 calcium influx blockers – cell-based, Fluo-4 calcium fluorescence, FDSS, MLSMR library, primary screen. 4% of 100,000 active. B-score at 10 µM. Voltage-dependent T-type calcium channel subunit alpha-1H (Homo sapiens), O95180. Cav3.2-expressing cells; active compounds read low. AID 449739, 2010;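 active = single-dose well whose peak fluorescence ratio is a statistical outlier from its plate by either plate-standardised score or position-corrected B-score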
CYP2C19 inhib – blockers of cytochrome P450 2C19 activity – biochemical, luminescence, ADME assay, primary screen; CYP2C19 Supersomes, luciferin-H EGE luminescence, 30 min; inhibition, % at 5 µM; 21% of 96,000 active;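 active = CYP2C19 inhibition above a set limit at 5 µM in the primary screen, cut at about 50% in these data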;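 note: plate controls were negative control wells for no effect and 2.5 mM tranylcypromine positive control for full effect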
* = called active by the depositor; . = no result given.

SMILES	CYP2C9 activ	CYP2C9 inh	CYP2C19 activ	Cav3 T inh	CYP2C19 inhib
Cc1nn(Cc2cccc(F)c2)c(C)c1NC(=O)c1ccc(COc2ccccc2Cl)cc1	0.3	65*	0.5	-4.6*	46
CCN(CC)C(NC(=O)Cc1ccccc1)C(Cl)(Cl)Cl (configuration not stated)	0.9	10	0.7	-0.03	26
COc1ccc(-c2cnn(-c3ccccc3)c2N)cc1OC	2.2*	-120	0.7	0.72	30
COc1ccccc1NC(=O)CCc1nc(-c2cccs2)no1	0.8	24	0.2	0.85	85*
CS(=O)CSc1nc2c(cc1C#N)CCCC2 (configuration not stated)	0.9	5	0.9	-0.31	12
CC(C)NC(C(=O)Nc1cc(Cl)cc(Cl)c1)c1ccccc1 (configuration not stated)	0.3	72*	0.3	-4.6*	71*
O=C(CN1CCC(O)(c2ccccc2F)CC1)NCCc1c[nH]c2ccccc12	0.2	80*	0.9	-2.5	10
COc1ccc(-n2c(Cc3cccn3C)nnc2SCC(=O)Nc2ccccc2F)cc1	0.7	33	0.7	-4.4*	35
O=C1C(=O)c2c(C(=O)c3ccccc3)coc2-c2ccccc21	0.1	95*	0.2	-2.2	82*
Cc1ccc(S(=O)(=O)c2c(N)n(/N=C/c3ccco3)c3nc4ccccc4nc23)cc1C	0.5	51*	0.8	-0.11	23
COc1ccc(C2N(c3ccc(F)cc3)C(=O)C3CCCN32)cc1 (configuration not stated)	0.6	42	0.5	-0.086	49
O=C(Nc1ccccc1)OCCNC(=O)c1ccccc1	0.7	34	0.5	1.1	47
Cc1ccc(S(=O)(=O)N2CCN(C(=O)c3cccc(F)c3)CC2)cc1	1	3	0.7	0.42	28
O=S(=O)(NCc1ccccc1)c1cccc(S(=O)(=O)N2CCOCC2)c1	0.6	42	0.4	0.0052	64*
Cc1nc2sc(C(c3cccs3)N3CCC4(CC3)OCCO4)c(O)n2n1 (configuration not stated)	.	.	.	0.25	.
COc1ccc(NC(=O)CSc2ccc3c4c(cccc24)C(=O)c2ccccc2-3)cc1	0.2	84*	0.7	-4.4	28
Cc1csc2ncc(C(=O)NCc3ccccn3)c(=O)n12	.	.	.	0.99	.
Cc1nn(C(C)C(=O)NCCCc2ccccc2)c(=O)c2cc3occc3n12 (configuration not stated)	0.3	68*	0.3	0.32	71*
O=C1c2ccccc2C(=O)N1CCCCSc1nnc2c(Cl)cc(Cl)cn12	0.8	17	0.5	0.93	49
CC(C)C(OC(=O)c1cccs1)C(=O)NCc1ccco1 (configuration not stated)	0.6	42	0.4	0.53	60*
COC(=O)c1ccc(C)c(NC(=O)c2nn(C)c(=O)c3ccccc23)c1	0.5	45	0.9	0.8	12
Cc1ccc(S(=O)(=O)Cn2nnnc2CN2CCCC3(CCCCC3)C2)cc1	0.2	83*	0.1	-0.79	93*
O=c1nc2ccccc2c(NS(=O)(=O)c2ccc(Cl)cc2)n1-c1ccccc1	0.9	5	0.9	-0.16	10
NC(=O)c1ccc(-n2nnnc2SCC(=O)Nc2ccccc2-c2ccccc2)cc1	0.8	24	0.6	0.41	37
Cc1ccccc1-n1c(SC/C(O)=C(\C#N)c2nc3ccccc3[nH]2)nnc1-c1ccncc1	0	95*	0.1	2	86*
O=C(NC1CC1)C1=COCCO1	1	1	1.2	-1	-16
Cc1ccc(NC(=S)Nc2nc(CC(=O)Nc3ccccc3)cs2)cc1	0.7	28	0.4	1.2	59*
